Here are results for 19 molecules from ChEMBL document CHEMBL5724796, “Tm Shift (DSF) assay results for EUbOPEN Chemogenomics Library” (2024).

What all share (conditions): Compound concentration 20.0 uM
For test [1], the target named is Tyrosine-protein kinase ABL1 (Homo sapiens) (UniProt P00519).
Test [2] deals with Bromodomain-containing protein 4 (Homo sapiens) (UniProt O60885).
Test [3] addresses Cyclin-dependent kinase 2 (Homo sapiens) (UniProt P24941).
The target in test [4] is Casein kinase I isoform delta (Homo sapiens) (UniProt P48730).
Chain of Casein kinase I isoform delta (Homo sapiens) (P48730 whole entry, looked up, canonical isoform): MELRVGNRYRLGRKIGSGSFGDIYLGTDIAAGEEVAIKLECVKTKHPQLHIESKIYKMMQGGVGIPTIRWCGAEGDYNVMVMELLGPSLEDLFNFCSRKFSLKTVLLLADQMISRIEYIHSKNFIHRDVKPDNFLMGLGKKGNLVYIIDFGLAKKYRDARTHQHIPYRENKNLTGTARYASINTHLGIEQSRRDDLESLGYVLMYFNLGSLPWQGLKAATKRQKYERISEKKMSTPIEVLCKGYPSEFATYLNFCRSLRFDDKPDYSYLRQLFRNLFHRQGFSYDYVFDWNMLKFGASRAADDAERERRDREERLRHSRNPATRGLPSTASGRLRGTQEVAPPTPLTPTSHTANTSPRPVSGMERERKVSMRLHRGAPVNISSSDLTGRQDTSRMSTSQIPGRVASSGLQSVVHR
The target of test [5] is Glycogen synthase kinase-3 beta (Homo sapiens) (UniProt P49841).
Chain of Glycogen synthase kinase-3 beta (Homo sapiens) (P49841 whole entry, looked up): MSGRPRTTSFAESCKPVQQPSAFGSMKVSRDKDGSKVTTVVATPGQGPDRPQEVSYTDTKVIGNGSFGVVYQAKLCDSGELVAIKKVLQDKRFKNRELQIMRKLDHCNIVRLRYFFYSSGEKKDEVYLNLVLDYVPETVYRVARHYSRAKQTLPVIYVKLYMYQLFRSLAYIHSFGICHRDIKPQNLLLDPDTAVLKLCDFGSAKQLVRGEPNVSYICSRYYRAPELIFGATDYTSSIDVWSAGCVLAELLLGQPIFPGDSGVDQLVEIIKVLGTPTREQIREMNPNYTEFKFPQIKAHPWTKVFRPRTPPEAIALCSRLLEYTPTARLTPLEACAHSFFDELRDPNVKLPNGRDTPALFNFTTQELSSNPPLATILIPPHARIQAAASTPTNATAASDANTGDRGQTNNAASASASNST
The target in test [6] is Mitogen-activated protein kinase 1 (Homo sapiens) (UniProt P28482).
Chain of Mitogen-activated protein kinase 1 (Homo sapiens) (P28482 whole entry): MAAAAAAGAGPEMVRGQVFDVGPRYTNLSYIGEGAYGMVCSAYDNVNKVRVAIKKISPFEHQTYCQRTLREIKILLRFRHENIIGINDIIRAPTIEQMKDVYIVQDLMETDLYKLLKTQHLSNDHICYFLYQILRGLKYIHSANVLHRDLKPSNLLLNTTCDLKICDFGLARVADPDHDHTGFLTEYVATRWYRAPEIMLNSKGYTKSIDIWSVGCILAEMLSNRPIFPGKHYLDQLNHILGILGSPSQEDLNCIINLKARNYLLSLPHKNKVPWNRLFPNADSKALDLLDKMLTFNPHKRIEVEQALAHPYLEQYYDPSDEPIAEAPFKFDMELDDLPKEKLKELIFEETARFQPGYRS
Test [7] has as its target T1, Aurora kinase A (Homo sapiens) (UniProt O14965).
T1 sequence (whole entry): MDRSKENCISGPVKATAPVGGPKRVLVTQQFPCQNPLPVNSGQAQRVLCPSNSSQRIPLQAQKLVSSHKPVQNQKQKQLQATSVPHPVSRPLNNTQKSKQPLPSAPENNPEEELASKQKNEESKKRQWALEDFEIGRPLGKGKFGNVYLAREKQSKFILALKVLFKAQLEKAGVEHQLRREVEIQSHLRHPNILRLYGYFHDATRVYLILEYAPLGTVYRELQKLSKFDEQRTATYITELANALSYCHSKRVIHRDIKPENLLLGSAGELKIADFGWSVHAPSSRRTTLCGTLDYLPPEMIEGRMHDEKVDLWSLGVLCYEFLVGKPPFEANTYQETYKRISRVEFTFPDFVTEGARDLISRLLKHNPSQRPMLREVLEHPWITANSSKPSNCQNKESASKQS

In test [8] the target is T2, Transcription intermediary factor 1-alpha (Homo sapiens) (UniProt O15164).
T2 sequence (whole entry): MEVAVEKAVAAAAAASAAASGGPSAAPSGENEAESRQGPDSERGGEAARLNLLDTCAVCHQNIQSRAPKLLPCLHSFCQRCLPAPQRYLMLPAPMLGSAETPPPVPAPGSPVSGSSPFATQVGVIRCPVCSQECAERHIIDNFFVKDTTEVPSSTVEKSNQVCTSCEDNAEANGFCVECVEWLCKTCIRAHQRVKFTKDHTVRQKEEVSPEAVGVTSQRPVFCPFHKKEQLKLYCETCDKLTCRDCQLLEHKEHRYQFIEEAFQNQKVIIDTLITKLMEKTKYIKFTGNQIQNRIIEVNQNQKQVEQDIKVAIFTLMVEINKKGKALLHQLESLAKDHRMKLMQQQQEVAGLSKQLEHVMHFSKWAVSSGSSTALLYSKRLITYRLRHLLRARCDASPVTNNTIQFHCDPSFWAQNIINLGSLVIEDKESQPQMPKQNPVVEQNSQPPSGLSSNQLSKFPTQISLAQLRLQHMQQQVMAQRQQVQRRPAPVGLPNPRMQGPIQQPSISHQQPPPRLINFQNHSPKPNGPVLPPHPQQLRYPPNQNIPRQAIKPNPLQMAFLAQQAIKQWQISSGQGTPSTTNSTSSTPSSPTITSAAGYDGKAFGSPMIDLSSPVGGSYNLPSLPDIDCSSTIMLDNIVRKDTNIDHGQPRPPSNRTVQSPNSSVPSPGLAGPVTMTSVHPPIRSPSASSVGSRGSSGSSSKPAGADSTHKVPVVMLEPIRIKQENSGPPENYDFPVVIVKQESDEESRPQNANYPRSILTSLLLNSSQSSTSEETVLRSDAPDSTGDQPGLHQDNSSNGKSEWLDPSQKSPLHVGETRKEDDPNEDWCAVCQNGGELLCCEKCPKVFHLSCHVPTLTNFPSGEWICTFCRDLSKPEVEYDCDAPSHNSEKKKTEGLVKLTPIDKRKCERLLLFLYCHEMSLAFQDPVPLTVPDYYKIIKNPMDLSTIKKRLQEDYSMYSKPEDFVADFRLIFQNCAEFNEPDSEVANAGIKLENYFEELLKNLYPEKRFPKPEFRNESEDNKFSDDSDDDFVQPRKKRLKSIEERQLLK

As usually defined, the ΔTm is the shift of the melting midpoint relative to a reference.

Chain of Tyrosine-protein kinase ABL1 (Homo sapiens) (P00519 whole entry): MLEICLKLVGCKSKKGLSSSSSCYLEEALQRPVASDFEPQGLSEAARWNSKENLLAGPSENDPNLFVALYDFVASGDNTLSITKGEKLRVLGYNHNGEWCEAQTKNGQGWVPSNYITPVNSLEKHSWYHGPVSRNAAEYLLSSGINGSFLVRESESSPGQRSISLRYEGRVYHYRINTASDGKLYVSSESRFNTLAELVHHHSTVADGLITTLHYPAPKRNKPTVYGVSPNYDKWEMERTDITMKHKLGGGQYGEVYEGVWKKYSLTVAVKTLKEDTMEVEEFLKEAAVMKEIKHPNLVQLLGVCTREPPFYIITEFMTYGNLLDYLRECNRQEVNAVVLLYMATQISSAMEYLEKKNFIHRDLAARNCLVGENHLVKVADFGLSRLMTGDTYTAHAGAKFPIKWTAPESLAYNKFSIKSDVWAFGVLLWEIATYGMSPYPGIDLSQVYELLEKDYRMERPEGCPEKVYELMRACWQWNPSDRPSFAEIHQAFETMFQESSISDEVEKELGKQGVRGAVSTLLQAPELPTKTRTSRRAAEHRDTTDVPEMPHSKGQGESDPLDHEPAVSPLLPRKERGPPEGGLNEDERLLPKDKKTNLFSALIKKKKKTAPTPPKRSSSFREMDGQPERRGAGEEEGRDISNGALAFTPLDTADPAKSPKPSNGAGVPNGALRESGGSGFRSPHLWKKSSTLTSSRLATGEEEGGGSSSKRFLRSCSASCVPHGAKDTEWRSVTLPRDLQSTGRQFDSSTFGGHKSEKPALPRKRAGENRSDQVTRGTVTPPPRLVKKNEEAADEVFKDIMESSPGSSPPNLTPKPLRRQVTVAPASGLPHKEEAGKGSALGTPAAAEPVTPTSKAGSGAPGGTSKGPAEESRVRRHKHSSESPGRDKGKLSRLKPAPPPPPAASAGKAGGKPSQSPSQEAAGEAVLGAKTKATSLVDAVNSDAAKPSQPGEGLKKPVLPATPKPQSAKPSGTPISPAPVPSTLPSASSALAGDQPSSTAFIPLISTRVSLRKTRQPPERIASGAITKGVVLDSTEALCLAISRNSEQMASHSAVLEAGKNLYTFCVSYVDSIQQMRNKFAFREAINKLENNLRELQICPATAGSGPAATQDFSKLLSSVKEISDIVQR

Regarding `COCc1nc(C(F)(F)F)[nH]c1-c1cc(C(=O)N2CC(c3ccc(C#N)cc3)C2)c(C)cc1C`, the ΔTm is 0.13 °C in test [1]; -3.21 °C in test [2]; -0.08 °C in test [3]; -0.27 °C in test [4]; -1.21 °C in test [5]; 0.07 °C in test [6]. Also, the figures for the shift in melting temperature (ΔTm) in test [7] and in test [8] were -2.54 °C and -1.79 °C, respectively.

With `N#Cc1cc2cc(CN3CCC(Nc4ncnc5sc(CC(F)(F)F)cc45)CC3)ccc2[nH]1`, the ΔTm was 0.42 °C in test [1]; 1.04 °C in test [2]; 0.06 °C in test [3]; 1.89 °C in test [4]; -0.5 °C in test [5]; 0.61 °C in test [6]. Also, the values for the ΔTm in test [7] and in test [8] were -0.57 °C and 1.28 °C, respectively.

For the molecule `COc1ccc(/C=C/C(=O)NO)c(-c2ccc(-c3ccccc3)cc2)c1`, the ΔTm in test [1] was -1.93 °C; in test [2] it was 2.27 °C; in test [3], 0.43 °C; in test [4], -0.46 °C; in test [5], 3.08 °C; in test [6], -9.33 °C. In addition, the ΔTm in test [7] is 2.77 °C; in test [8] it was 3.31 °C.

Regarding `CC(=O)N[C@@H](CCCCNC(=O)CSCCNC(=O)CCNC(=O)[C@H](O)C(C)(C)COP(=O)(O)OP(=O)(O)OC[C@H]1O[C@@H](n2cnc3c(N)ncnc32)[C@H](O)[C@@H]1OP(=O)(O)O)C(N)=O`, the ΔTm was 0.23 °C in test [1]; -2 °C in test [2]; -0.07 °C in test [3]; -0.41 °C in test [4]; -0.08 °C in test [5]; -0.01 °C in test [6]. The ΔTm in test [7] is -0.37 °C; in test [8], 1.51 °C.

Turning to `CCCOC(=O)N1CCN(C(=O)c2ccc3c(Cl)cc(-c4ccc(C5(N)CC5)cc4)nc3c2)C[C@H]1C`, the ΔTm in test [1] is 0.57 °C; in test [2], -1.83 °C; in test [3], 0.05 °C; in test [4], 0.03 °C; in test [5], -1.68 °C; in test [6], -7.2 °C. In addition, the shift in melting temperature (ΔTm) in test [7] was 0.93 °C; in test [8] it was -3.45 °C.

In the case of `CC(C)(C)OC(=O)Nc1ccc(-c2cc(C(=O)NCCCCCCC(=O)NO)no2)cc1`, the ΔTm was -1.36 °C in test [1]; 0 °C in test [2]; -1.64 °C in test [3]; -3.22 °C in test [4]; 0 °C in test [5]; 0 °C in test [6]. Moreover, the results for the ΔTm in test [7] and in test [8] were -4.92 °C and -2.07 °C, respectively.

With `Cc1c(Nc2ccc(S(=O)(=O)N3CCN(C)CC3)cc2F)nc2ccc(-c3cnn(C4CC4)c3)cn2c1=O`, the thermal shift (ΔTm) was 0.73 °C in test [1]; -2.59 °C in test [2]; 0.26 °C in test [3]; -0.28 °C in test [4]; 0.08 °C in test [5]; 0.06 °C in test [6]. Moreover, the shift in melting temperature (ΔTm) in test [7] was -1.87 °C; in test [8], -1.92 °C.

`Cc1cc(/N=N/c2ccc(S(=O)(=O)Nc3ccccn3)cc2)c(N)cc1O`: the ΔTm is 0.27 °C in test [1]; 9 °C in test [2]; 1.3 °C in test [3]; -0.2 °C in test [4]; -0.93 °C in test [5]; 0.31 °C in test [6]. The figures for the ΔTm in test [7] and in test [8] were -2.28 °C and 1 °C, respectively.

Take `COc1cc(C(=O)NCC2(N(C)C)CCCC2)cc(OC)c1OCc1ccccc1`: the ΔTm is 0.81 °C in test [1]; -1.07 °C in test [2]; 0.36 °C in test [3]; -0.21 °C in test [4]; -0.01 °C in test [5]; 0.38 °C in test [6]. The ΔTm in test [7] was -0.99 °C; in test [8], 3.25 °C.

In the case of `O=C(c1cc(Cc2n[nH]c(=O)c3ccccc23)ccc1F)N1CCn2nc(C(F)(F)F)nc2C1`, the ΔTm was 0.72 °C in test [1]; -2.42 °C in test [2]; 0.1 °C in test [3]; -0.28 °C in test [4]; -0.21 °C in test [5]; 0.61 °C in test [6]. The ΔTm in test [7] is -2.34 °C; in test [8] it was -0.51 °C.

On to `C[C@H](Nc1cc(Cl)nc2c1cnn2[C@@H]1O[C@H](COP(=O)(O)CP(=O)(O)O)[C@@H](O)[C@H]1O)c1ccccc1F`, for which the thermal shift (ΔTm) in test [1] is 1.24 °C; in test [2], -1.43 °C; in test [3] it was -0.1 °C; in test [4], 0.27 °C; in test [5], 1 °C; in test [6] it was -0.38 °C. For the same molecule, the figures for the ΔTm in test [7] and in test [8] were 1.74 °C and -0.82 °C, respectively.

`COc1ccc2nc3[nH]nc(C)c3c(NCCOCCO)c2c1`: the ΔTm in test [1] was 0.63 °C; in test [2], -1.31 °C; in test [3], 0.26 °C; in test [4], 0.76 °C; in test [5] it was 2.8 °C; in test [6] it was -0.01 °C. The shift in melting temperature (ΔTm) in test [7] was 0.31 °C; in test [8], -0.59 °C.

`O=C1c2ccccc2C(=O)c2oc(-c3ccccc3)nc21`: the ΔTm in test [1] is 0.27 °C; in test [2] it was -2.65 °C; in test [3] it was 0.44 °C; in test [4], -0.2 °C; in test [5], 0.18 °C; in test [6], -0.09 °C. Besides, the ΔTm in test [7] was -2.45 °C; in test [8], 1.13 °C.

In the case of `COc1cc2c(NC3CCN(C4CCCCC4)CC3)nc(N3CCCN(C(C)C)CC3)nc2cc1OCCCN1CCCCC1`, the thermal shift (ΔTm) in test [1] was 0.29 °C; in test [2], -1.02 °C; in test [3], 0.48 °C; in test [4] it was 0.1 °C; in test [5] it was 0.08 °C; in test [6] it was -0.69 °C. The ΔTm turned out to be 0.32 °C in test [7] and 0.36 °C in test [8].

Take `O=C(c1cc(Cc2n[nH]c(=O)c3ccccc23)ccc1F)N1CC(CNC2CC2)C1`: the ΔTm was 0.54 °C in test [1]; -1.65 °C in test [2]; 0.08 °C in test [3]; -0.14 °C in test [4]; -0.61 °C in test [5]; 0.06 °C in test [6]. For the same molecule, the ΔTm in test [7] was -2.47 °C; in test [8] it was 0.44 °C.

Take `NS(=O)(=O)OC[C@H]1C[C@@H](Nc2ncncc2C(=O)c2ccn(Cc3cccc(Br)c3)n2)C[C@@H]1O`: the shift in melting temperature (ΔTm) in test [1] is 0.71 °C; in test [2], -2.22 °C; in test [3], 0.03 °C; in test [4] it was 0.64 °C; in test [5], 1.22 °C; in test [6], 0.37 °C. For the same molecule, the thermal shift (ΔTm) in test [7] was -1.76 °C; in test [8], -1.07 °C.

On to `O=c1c2nnc(C3CCOCC3)n2cc(Br)n1CC1CCCC1`, for which the ΔTm in test [1] is 0.74 °C; in test [2] it was -2.93 °C; in test [3], 0.35 °C; in test [4] it was -0.32 °C; in test [5], -0.29 °C; in test [6] it was 0.23 °C. Further, the ΔTm in test [7] was -1.77 °C; in test [8], -0.67 °C.

On to `O=C(CCCCCCNC(=O)c1cnc(N(c2ccccc2)c2ccccc2Cl)nc1)NO`, for which the ΔTm is 0.43 °C in test [1]; -2.47 °C in test [2]; 0.09 °C in test [3]; 0.15 °C in test [4]; -0.06 °C in test [5]; -0.04 °C in test [6]. In addition, the ΔTm in test [7] is -0.63 °C; in test [8], -0.75 °C.

On to `Cn1c(=O)cc(N2CCC[C@@H](N)C2)n(Cc2cc(F)ccc2C#N)c1=O`, for which the ΔTm in test [1] was 0.09 °C; in test [2], -1.94 °C; in test [3] it was 0.46 °C; in test [4], -0.06 °C; in test [5], -0.59 °C; in test [6], 0.52 °C. Besides, the ΔTm is -0.72 °C in test [7] and 0.97 °C in test [8].
